Measurements from the supplement of paper PMC6089552.
Among all 3,200 compounds or so, about 300 (9.4%) showed activity. This is one part of a sample in which actives are shown more often than they occur.

System: A673/TR/shEF
Assay: cell viability (LOESS-normalised, relative to median of negative controls) (log2 ratio); higher = more viable cells (less compound effect), active = hit call of the paper (over 3 MAD below the median)
Conditions: treatment time: 72 h
How it was run: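 A673/TR/shEF Ewing sarcoma cells were plated at 1,500 per well in 384-well plates and cultured with or without doxycycline, added 24 h before compounds, to induce EWS-FLI1 shRNA knockdown. Library compounds at two or more concentrations, alongside DMSO controls, were applied for three days. Cell viability was measured by CellTiter-Glo luminescence on an Envision reader. Readings were LOESS-corrected per plate, divided by the median of negative controls and log2-transformed, and hits were wells lying at least three median absolute deviations from the median of all screened wells.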

[1] = 0.25 µM, library screen: screen1, EWS-FLI1 expression: high (no doxycycline)
[2] = 0.25 µM, library screen: screen1, EWS-FLI1 expression: low (doxycycline-induced shRNA knockdown)
[3] = 2.5 µM, library screen: screen1, EWS-FLI1 expression: high (no doxycycline)
[4] = 2.5 µM, library screen: screen1, EWS-FLI1 expression: low (doxycycline-induced shRNA knockdown)
[5] = 0.25 µM, library screen: screen2, EWS-FLI1 expression: high (no doxycycline)
[6] = 0.25 µM, library screen: screen2, EWS-FLI1 expression: low (doxycycline-induced shRNA knockdown)
[7] = 2.5 µM, library screen: screen2, EWS-FLI1 expression: high (no doxycycline)
[8] = 2.5 µM, library screen: screen2, EWS-FLI1 expression: low (doxycycline-induced shRNA knockdown)
[9] = 0.103 µM, library screen: screen3, EWS-FLI1 expression: high (no doxycycline)
[10] = 0.103 µM, library screen: screen3, EWS-FLI1 expression: low (doxycycline-induced shRNA knockdown)
[11] = 0.308 µM, library screen: screen3, EWS-FLI1 expression: high (no doxycycline)
[12] = 0.308 µM, library screen: screen3, EWS-FLI1 expression: low (doxycycline-induced shRNA knockdown)
[13] = 0.926 µM, library screen: screen3, EWS-FLI1 expression: high (no doxycycline)
[14] = 0.926 µM, library screen: screen3, EWS-FLI1 expression: low (doxycycline-induced shRNA knockdown)
[15] = 2.8 µM, library screen: screen3, EWS-FLI1 expression: high (no doxycycline)
[16] = 2.8 µM, library screen: screen3, EWS-FLI1 expression: low (doxycycline-induced shRNA knockdown)
[17] = 8.3 µM, library screen: screen3, EWS-FLI1 expression: high (no doxycycline)
[18] = 8.3 µM, library screen: screen3, EWS-FLI1 expression: low (doxycycline-induced shRNA knockdown)
[19] = 25 µM, library screen: screen3, EWS-FLI1 expression: high (no doxycycline)
[20] = 25 µM, library screen: screen3, EWS-FLI1 expression: low (doxycycline-induced shRNA knockdown)

Measured: cell viability (log2)

CC(=O)N[C@@H]1[C@@H](O)[C@H](O)[C@@H](CO)O[C@H]1O
inactive: [1] 0.0385 | [2] 0.0648 | [3] 0.0809 | [4] 0.0429

CC(C)CC1NC(=O)C(Cc2ccccc2)NC(=O)C(CCN)NC(=O)C(NC(=O)C(CCN)NC(=O)C(CCO)NC(=O)C(CCN)NC=O)CCNC(=O)C(CCO)NC(=O)C(CCN)NC(=O)C(CCN)NC1=O.COc1cc(Cc2cnc(N)nc2N)cc(OC)c1OC (stereo not drawn)
inactive: [1] 0.0686 | [2] 0.0873 | [3] 0.182 | [4] 0.054

Cc1ccccc1N1CCN(S(=O)(=O)C[C@]23CCC(CC2NC(=O)[C@@H](N)CCS(C)(=O)=O)C3(C)C)CC1 (stereo partly drawn)
inactive: [5] 0.163 | [6] 0.172 | [7] 0.18 | [8] 0.0913

CC(C)=CCCC1(C)C=Cc2c(O)c3c(c(CC=C(C)C)c2O1)OC12C(=CCCC1C(C)(C)OC2(CC=C(C)C(=O)O)C(=O)O)C3=O (stereo not drawn)
inactive: [1] 0.0468 | [2] -0.0618 | [3] 0.121 | [4] 0.0265

CN(C)C(=O)/N=N/C(=O)N(C)C
inactive: [5] 0.0755 | [6] 0.0201 | [7] 0.21 | [8] 0.117

COc1ccc(Cl)cc1C(=O)NCCc1ccc(S(=O)(=O)NC(=O)NC2CCCCC2)cc1
inactive: [9] 0.115 | [10] 0.0621 | [1] 0.0607 | [2] 0.0399 | [5] 0.171 | [6] 0.0382 | [11] 0.175 | [12] 0.0954 | [13] 0.104 | [14] 0.103 | [3] 0.0749 | [4] 0.0806 | [7] 0.0699 | [8] 0.0189 | [15] 0.125 | [16] 0.0778 | [17] 0.113 | [18] 0.0685 | [19] 0.0907 | [20] 0.0579

CCC1=C(C)CN(C(=O)NCCc2ccc(S(=O)(=O)NC(=O)NC3CCC(C)CC3)cc2)C1=O (stereo not drawn)
inactive: [9] 0.065 | [10] 0.0619 | [11] -0.018 | [12] 0.0454 | [13] -0.0554 | [14] -0.00949 | [15] 0.0264 | [16] -0.0201 | [17] -0.0146 | [18] -0.0784
active: [19] -0.481 | [20] -0.408

Cc1cnc(C(=O)NCCc2ccc(S(=O)(=O)NC(=O)NC3CCCCC3)cc2)cn1
inactive: [9] 0.103 | [10] 0.0573 | [5] 0.139 | [6] -0.00978 | [11] 0.195 | [12] 0.0857 | [13] 0.143 | [14] 0.063 | [7] 0.155 | [8] 0.035 | [15] 0.0953 | [16] 0.0849 | [17] 0.13 | [18] 0.0833 | [19] 0.172 | [20] 0.135
